Where “and” joins values, the source holds several entries; their conditions need not be identical. Equal values may be shown once. Records with an inconclusive call do not appear. A call without a number means that no potency is given here. A number with no mark means an inactive call. Calls of active or inactive are those of the source. The call rests on the fitted dose curve; in most records, active means well fitted curve in the direction sought with a large enough effect; inconclusive means small, poorly fitted or top-dose-only effect, or another doubt; inactive means no such curve, though single readings can be large; an effect the other way counts as inactive or inconclusive.
Legend:
[1] = biological target: Cellular tumor antigen p53 (Homo sapiens) (UniProt P04637); assay: Primary qHTS for small molecule compounds that upregulate eGFP-tagged delta133p53alpha (in N-terminal) cells. (AID 2060322); conditions: NCI-H358 eGFP-delta133p53alpha fluorescence, 24 h; activation: stronger effect = higher value; further: nearly all actives have a fitted effect of over 75% in size; further: potency means the concentration at half of the fitted maximal effect;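 on activation: cells pre-induced with doxycycline then dosed without doxycycline; series mostly up to about 56 µM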
In short: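 NCI-H358 cells pre-induced 24 h with 10 ng/ml doxycycline for eGFP-delta133p53alpha, plated dox-free and exposed 24 h at 37C to titrated compounds. Fixed, Hoechst-stained; gated GFP peak intensity by laser scanning cytometry, normalized to DMSO (0%) and 57.5 uM 5-azacytidine (100%).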

[2] = biological target: Aldehyde dehydrogenase, mitochondrial (Homo sapiens) (UniProt P05091); assay: qHTS for Inhibitors of the Aldehyde Dehydrogenase Family (ALDH2) Primary screen (AID 2061308); further: nearly all actives have a fitted effect of over 55% in size
[3] = biological target: Retinaldehyde dehydrogenase 3 (Homo sapiens) (UniProt P47895); assay: qHTS for Inhibitors of the Aldehyde Dehydrogenase Family (ALDH1A3) Confirmatory screens (AID 2061311); further: nearly all actives have a fitted effect of over 60% in size; further: potency means the concentration at half of the fitted maximal effect
[4] = biological target: Retinaldehyde dehydrogenase 3 (Homo sapiens) (UniProt P47895); assay: qHTS for Inhibitors of the Aldehyde Dehydrogenase Family (ALDH1A3) Validation screen (AID 2061312); further: nearly all actives have a fitted effect of over 45% in size; further: potency means the concentration at half of the fitted maximal effect
[5] = biological target: Retinaldehyde dehydrogenase 3 (Homo sapiens) (UniProt P47895); assay: qHTS for Inhibitors of the Aldehyde Dehydrogenase Family (ALDH1A3) Primary screen (AID 2061315); further: potency means the concentration at half of the fitted maximal effect
[6] = biological target: Retinal dehydrogenase 2 (Homo sapiens) (UniProt O94788); assay: qHTS for Inhibitors of the Aldehyde Dehydrogenase Family (ALDH1A2) Confirmation screens (AID 2061314); further: nearly all actives have a fitted effect of over 65% in size; further: potency means the concentration at half of the fitted maximal effect
[7] = biological target: Aldehyde dehydrogenase 1A1 (Homo sapiens) (UniProt P00352); assay: qHTS for Inhibitors of the Aldehyde Dehydrogenase Family (ALDH1A1) Confirmatory screens (AID 2061316); further: nearly all actives have a fitted effect of over 65% in size; further: potency means the concentration at half of the fitted maximal effect
[8] = BET inhibitor-based combinations targeting novel dependencies in MECOM-rearranged (r) AML: SET-2 cell line (AID 2202231); conditions: SET-2 AML cells viability, CellTiter-Glo luminescence, 48 h; viability: stronger effect = lower value, concentration not given here; further: potency means the concentration at half of the fitted maximal effect; nearly all actives have a fitted effect of over 35% in size
In short: (§1)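 AML cell lines seeded at 500 cells/well, treated with 11-point dose curves for 48 h. Viability by CellTiter-Glo luminescence, normalised to DMSO and empty wells; activity expressed as AUC and per-cell-line Z-transformed AUC.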

[9] = BET inhibitor-based combinations targeting novel dependencies in MECOM-rearranged (r) AML: OCI-AML3 cell line (AID 2202232); conditions: Potency: OCI-AML3 viability; further: potency means the concentration at half of the fitted maximal effect; nearly all actives have a fitted effect of over 35% in size
In short: as §1

[10] = BET inhibitor-based combinations targeting novel dependencies in MECOM-rearranged (r) AML: MV-4-11 cell line (AID 2202233); further: potency means the concentration at half of the fitted maximal effect; nearly all actives have a fitted effect of over 45% in size
In short: (§2)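 Cells at 500/well were exposed for 48 hr to MIPE v5.0 drugs as 11-point dose curves. Viability was read by CellTiter-Glo luminescence and normalized to DMSO and empty-well controls. Activity was expressed as AUC and per-cell-line Z-AUC.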

[11] = BET inhibitor-based combinations targeting novel dependencies in MECOM-rearranged (r) AML: HNT-34 cell line (AID 2202234); further: potency means the concentration at half of the fitted maximal effect; nearly all actives have a fitted effect of over 35% in size
In short: as §2

[12] = BET inhibitor-based combinations targeting novel dependencies in MECOM-rearranged (r) AML: UCSD-AML1 cell line (AID 2202235); further: potency means the concentration at half of the fitted maximal effect; nearly all actives have a fitted effect of over 40% in size
In short: as §2

[13] = BET inhibitor-based combinations targeting novel dependencies in MECOM-rearranged (r) AML: AML-191 cell line (AID 2202236; further: potency means the concentration at half of the fitted maximal effect; nearly all actives have a fitted effect of over 35% in size)
In short: as §1

[14] = BET inhibitor-based combinations targeting novel dependencies in MECOM-rearranged (r) AML: AML-194 cell line (AID 2202237; further: potency means the concentration at half of the fitted maximal effect; nearly all actives have a fitted effect of over 40% in size)
In short: as §1

Cellular tumor antigen p53 (Homo sapiens), sequence (P04637 whole entry, looked up): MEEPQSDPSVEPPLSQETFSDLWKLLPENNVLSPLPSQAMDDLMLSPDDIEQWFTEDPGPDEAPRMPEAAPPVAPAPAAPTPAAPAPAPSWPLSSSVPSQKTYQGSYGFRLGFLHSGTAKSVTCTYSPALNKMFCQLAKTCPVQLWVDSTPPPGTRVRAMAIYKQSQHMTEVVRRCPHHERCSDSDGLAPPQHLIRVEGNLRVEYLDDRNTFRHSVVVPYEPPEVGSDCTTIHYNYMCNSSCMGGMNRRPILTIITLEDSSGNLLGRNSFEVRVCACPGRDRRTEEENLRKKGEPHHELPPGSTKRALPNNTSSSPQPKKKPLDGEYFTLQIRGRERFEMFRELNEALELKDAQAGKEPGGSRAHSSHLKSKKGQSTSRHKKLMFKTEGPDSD

For `CC(C)(Oc1ccc(-c2nc3cc(Cl)ccc3s2)cc1)C(=O)O`, which activation [1] is on record?
The activation was -19.6%.

What about the Potency [2] of the same molecule?
The Potency was “inactive”.

What about the Potency [3] of the same molecule?
Its Potency is 12.6 µM (active).

And the Potency [4]?
The Potency was 31.6 µM (active).

What about the Potency [5] of the same molecule?
The Potency was 11.2 µM (active).

With `Cc1ccc(C(=O)Nc2noc3ccccc23)cc1` as the molecule, how does the activation [1] read?
The activation was -1%.

And the Potency [2]?
The Potency was “inactive”.

And the Potency [3]?
Its Potency is 1.27 µM (active).

What about the Potency [6] of the same molecule?
The Potency was “inactive”.

And the Potency [5]?
The Potency was 5.01 µM (active).

What about the Potency [7] of the same molecule?
Its Potency is “inactive”.

What does the source list for `C/C(=C\CC/C(C)=C/CC[C@]1(C)CCc2cc(O)cc(C)c2O1)CC/C=C(\C)C(=O)O`?
activation [1]: -5.36%; Potency [2]: inactive; Potency [3]: inactive; Potency [6]: inactive; Potency [5]: inactive

Which results are given for `CC(=O)N1CCc2ccc(O)c(OC3OC(COC4OCC(O)(CO)C4O)C(O)C(O)C3O)c2C1Cc1ccc(O)cc1` (stereo not given)?
activation [1]: -0.763%; Potency [2]: inactive

Which results are given for `CC[C@H](NC(=O)c1c(O)c(-c2ccccc2)nc2ccccc12)c1ccccc1`?
activation [1]: 2.86%; Potency [2]: inactive; Potency [3]: 3.57 µM (active); Potency [6]: 1.27 µM (active); Potency [7]: 3.18 µM (active)

For `COc1cc(/C=C/C=O)cc(OC)c1O[C@@H]1O[C@H](CO)[C@@H](O)[C@H](O)[C@H]1O`, which activation [1] is on record?
The activation was -14.3%.

What about the Potency [2] of the same molecule?
Its Potency is “inactive”.

Which results are given for `C=C1CC[C@H]2[C@@](C)(CCC(O)[C@@]2(C)CO)[C@@H]1CCC1=CCOC1=O` (stereo not given in full)?
activation [1]: -11.5%; Potency [2]: inactive

Which activation [1] does the source give for `COC(=O)C1=COC(O[C@@H]2O[C@H](CO)[C@@H](O)[C@H](O)[C@H]2O)/C(=C\COC(=O)c2ccc(OC3OC(CO)C(O)C(O)C3O)c(OC)c2)C1CC(=O)OCCc1ccc(O)cc1` (stereo not given in full) here?
The activation was -11.5%.

And the Potency [2]?
The Potency was “inactive”.

For `CC1CC=C2C1CC1(O)C(=O)CC2(C)C1(C)CO` (stereo not given), which activation [1] is on record?
The activation was 3.82%.

What about the Potency [2] of the same molecule?
The Potency was “inactive”.

With `C=C1C(=O)O[C@@H]2C3C(=C(C)[C@@H](O)[C@@H](OC(=O)/C(=C/C)COC(C)=O)[C@@H]12)C(=O)[C@H]1O[C@@]31C` (stereo not given in full) as the molecule, how does the Potency [1] read?
Its Potency is 2.08 µM (active).

What about the Potency [2] of the same molecule?
The Potency was “inactive”.

What about the Potency [3] of the same molecule?
The Potency was “inactive”.

And the Potency [6]?
The Potency was 0.98 µM (active).

What about the Potency [5] of the same molecule?
The Potency was “inactive”.

What about the Potency [7] of the same molecule?
Its Potency is “inactive”.

For `C=C1CCC2(C(=O)OC3OC(CO)C(O)C(O)C3O)CCC3(C)C(=CCC4C5(C)CCC(OC6OC(CO)C(OC7OC(C)C(O)C(O)C7O)C(OC7OCC(O)C(O)C7O)C6O)C(C)(C)C5CCC43C)C2C1` (stereo not given), which activation [1] is on record?
The activation was 14.3%.

What about the Potency [2] of the same molecule?
The Potency was “inactive”.

For `O=C(c1ccc(C#Cc2cccc(F)c2)cn1)N1CC2CC2C1` (stereo not given), which activation [1] is on record?
The activation was -1%.

What about the Potency [2] of the same molecule?
The Potency was “inactive”.

What does the source list for `COc1ccc([C@@H]2OC[C@H]3[C@@H]2CO[C@@H]3c2ccc(OC3OC(CO)C(O)C(O)C3O)c(OC)c2)cc1OC` (stereo not given in full)?
activation [1]: 10.7%; Potency [2]: inactive

Which results are given for `COc1ccc(CC2C(=O)NC(C)C(=O)N(C)C3Cc4ccc(cc4)Oc4cc(ccc4OC4OC(CO)C(O)C(O)C4O)CC(C(=O)NC(C)C(=O)NC(C)C(=O)N2C)N(C)C3=O)cc1` (stereo not given)?
Potency [1]: 5.09 µM (active); Potency [2]: inactive; Potency [3]: 4.78 µM (active)

For `COC(=O)C1=COC(O[C@@H]2O[C@H](CO)[C@@H](O)[C@H](O)[C@H]2O)C2C(C)C(=O)CC12` (stereo not given in full), which activation [1] is on record?
Its activation is -1.53%.

And the Potency [2]?
The Potency was “inactive”.

For `O=C(Nc1ccccc1)N1CCC(Cc2cnc3ccccc3c2)CC1`, which Potency [6] is on record?
Its Potency is “inactive”.

Which Potency [8] does the source give for `COc1ccc(S(=O)(=O)Nc2cccnc2Nc2ccc(O)cc2)cc1` here?
The Potency was 1.32 µM (active).

And the Potency [9]?
The Potency was 0.662 µM (active).

What about the Potency [10] of the same molecule?
The Potency was 0.742 µM (active).

What about the Potency [11] of the same molecule?
Its Potency is 0.59 µM (active).

And the Potency [12]?
The Potency was 0.468 µM (active).

What about the Potency [13] of the same molecule?
The Potency was 0.468 µM (active).

What about the Potency [14] of the same molecule?
Its Potency is 0.662 µM (active).

With `Clc1cccc(-c2nnnn2Cc2cccnc2)c1Cl` as the molecule, how does the activation [1] read?
Its activation is 12.9% and -2.86%.

And the Potency [2]?
The Potency was “inactive”.

And the Potency [4]?
The Potency was “inactive”.

What about the Potency [5] of the same molecule?
The Potency was “inactive”.

For `CN(C)CC(c1ccc(O)cc1)C1(O)CCCCC1` (stereo not given), which activation [1] is on record?
The activation was -9.55%.

And the Potency [2]?
The Potency was “inactive”.

And the Potency [4]?
The Potency was “inactive”.

And the Potency [5]?
The Potency was “inactive”.

Which activation [1] does the source give for `Cc1oc2nc3c(c(NC(=O)CN4CCCC4=O)c2c1C)CCCC3` here?
The activation was -3.82%.

What about the Potency [2] of the same molecule?
Its Potency is “inactive”.

And the Potency [4]?
The Potency was “inactive”.

What about the Potency [5] of the same molecule?
Its Potency is “inactive”.

With `COc1cc(NC(=O)c2cc(C3CC3)on2)c(OC)cc1Cl` as the molecule, how does the activation [1] read?
The activation was -12.4%.

What about the Potency [2] of the same molecule?
The Potency was “inactive”.

And the Potency [4]?
Its Potency is “inactive”.

And the Potency [5]?
Its Potency is “inactive”.

Which activation [1] does the source give for `O=C(Nc1ccc(F)cc1)N1CCc2ccccc2C1c1ccc(C(F)(F)F)cc1` (stereo not given) here?
The activation was 13.4%.

And the Potency [2]?
Its Potency is “inactive”.

And the Potency [4]?
The Potency was “inactive”.

And the Potency [5]?
Its Potency is “inactive”.

Which activation [1] does the source give for `CC(C)(C)c1ccc(S(=O)(=O)NCc2ccc(C(=O)Nc3cccnc3)cc2)cc1` here?
The activation was 1.91%.

And the Potency [2]?
The Potency was “inactive”.

What about the Potency [4] of the same molecule?
Its Potency is “inactive”.

And the Potency [5]?
The Potency was “inactive”.

What does the source list for `O=c1[nH]c2ccccc2n1CCN1CCN(c2cccc(C(F)(F)F)c2)CC1`?
activation [1]: -3.34%; Potency [2]: inactive; Potency [4]: inactive; Potency [5]: inactive

Which activation [1] does the source give for `Cc1cc(OCCCS(C)(=O)=O)cc(C)c1-c1cccc(COc2ccc3c(c2)OCC3CC(=O)O)c1` (stereo not given) here?
The activation was 6.68%.

And the Potency [2]?
The Potency was “inactive”.

And the Potency [4]?
Its Potency is “inactive”.

What about the Potency [5] of the same molecule?
Its Potency is “inactive”.

Which results are given for `c1ccc(CN(CC2=NCCN2)c2ccccc2)cc1`?
activation [1]: 0.837% and -3.82%; Potency [2]: inactive; Potency [4]: inactive; Potency [5]: inactive

Which activation [1] does the source give for `CC(C)Nc1nc(Nc2ccccc2)nc(-c2ccccc2)n1` here?
The activation was 2.39%.

What about the Potency [2] of the same molecule?
Its Potency is “inactive”.

And the Potency [4]?
Its Potency is “inactive”.

What about the Potency [5] of the same molecule?
The Potency was “inactive”.

For `CCOCCn1nc(CC)c2nc(N3CCC(C(=O)O)CC3)nc(Nc3cc(C)ccn3)c21`, which activation [1] is on record?
Its activation is 0%.

What about the Potency [2] of the same molecule?
Its Potency is “inactive”.

What about the Potency [4] of the same molecule?
Its Potency is “inactive”.

What about the Potency [5] of the same molecule?
Its Potency is “inactive”.
